Assay [1] in a line: liver-stage malaria parasite growth inhibition, primary screen, cell-based, HepG2, luciferase luminescence, HepG2 viability (AID 624349; in the data active means parasite load remaining mostly below about 12%, no sharp cut-off; inactive means mostly above about 10%;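 further: 100% = mean of DMSO negative control wells on the same plate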). The settings on record: P. berghei liver stage in HepG2, luciferase luminescence, concentration not given here; parasite load remaining: stronger effect = lower value; viability: measured here: HepG2 viability without parasites.
The nature of assay [2]: Cy5 fluorescence interference with SSB-bound oligo, artefact control for HCV NS3 helicase inhibitor project, biochemical, NIH Clinical Collection, E. coli SSB (AID 743268).
Assay [3] concerns Hepatitis C virus NS3 helicase. The assay can be described thus: HCV NS3 helicase inhibitors, primary screen, biochemical, fluorescence polarization, NIH Clinical Collection (AID 743270). The settings on record: NS3 helicase binding to Cy5-dT15 DNA, stronger effect = higher value, concentration not given here. For orientation: Polarisation of emitted light reports the rotation of a fluorescent probe.

For assay [4], the target named is Single-stranded DNA-binding protein (Escherichia coli (strain K12)) (UniProt P0AGE0). Put plainly: E. coli SSB displacement from DNA, counter-screen for HCV NS3 helicase inhibitor project, biochemical, fluorescence polarization, NIH Clinical Collection (AID 743271; in the data active means inhibition above about 28%). The settings on record: stronger effect = higher value, concentration not given here. For orientation: A counterscreen serves to expose hits that act by an unwanted route or on another target.

Assay [5] is described as follows: fluorescence interference in NS3h assay format, artefact control for HCV NS3 helicase inhibitor project, biochemical, NIH Clinical Collection (AID 743272).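 Further: HCV NS3 helicase with a Cy5 labelled single stranded DNA probe.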 Particulars: fluorescence interference counterscreen, stronger effect = lower value.
For assay [6], the system named is Neuropilin-2 / VEGF-C interaction (human). Put plainly: inhibitors of NRP2–VEGF-C binding, biochemical, microplate binding format, z-score (AID 743281). Particulars: microplate NRP2/VEGF-C binding assay; stronger effect = lower value.
Assay [7] is described as follows: stimulators of nuclear beta-catenin in C2C12, primary screen, imaging, WNT3A-conditioned medium, mouse C2C12, NPC library (AID 1117326; in the data active means nuclear beta-catenin stimulation mostly above about 4.2%, no sharp cut-off; inactive means mostly below about 10%). Particulars: stronger effect = higher value.
The nature of assay [8]: stimulators of insulin release from INS-1E, primary screen, cell-based, 5 mM glucose, NPC library (AID 1117329;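 active means compound raises insulin release from rat beta cells at 5 mM glucose, no numeric limit stated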). Particulars: rat INS-1E insulin secretion, at 10 µM, stronger effect = higher value.
Assay [9] in a line: growth inhibition of GSK3B-pretreated HCT116 cells – cell-based, CellTiter-Glo, 0.2 to 20 µM (AID 1117336;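 active means compounds lowering colon cancer cell viability after pretreatment blocking the GSK3B kinase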). The settings on record: HCT116 viability after GSK3B inhibitor, at 20 µM, stronger effect = higher value. (In general: In ATP-based viability assays light output follows the ATP content of the culture.)
Assay [10] in a line: inhibition of endothelial tube formation, primary screen, imaging, VEGF stimulated, CD31 staining, tube area, NPC library (AID 1117340;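 active means compound that reduces growth-factor-driven endothelial tube area in a mixed cell culture, no cutoff stated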). The settings on record: VEGF-stimulated ADSC/ECFC co-culture, at 10 µM, stronger effect = higher value.
Assay [11] in a line: glucagon-like peptide 1 release enhancers, primary assay, NCI-H716 cell line, NPC library (AID 1117341;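 active means compound raises GLP1 secretion from the human gut endocrine cells, with no numeric limit stated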). Particulars: NCI-H716 cells, at 10 µM, stronger effect = higher value.
The nature of assay [12]: HCT116 colon cancer cell growth inhibition, primary screen, CellTiter-Glo luminescence, NPC library (AID 1117342;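 active means compounds that lower survival of HCT116 colon cancer cells in the luminescence readout, no numeric limit stated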). The settings on record: at 20 µM (top of the series).
A short description of assay [13]: CellTiter-Glo luminescent readout of SW480 viability loss, NPC library primary (AID 1117343;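 active means compounds that lower viability of the colon cancer cells in the luminescence readout, with no numeric limit stated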). The settings on record: CellTiter-Glo luminescence; at 20 µM (top of the series).
The nature of assay [14]: decreased DLD-1 cellular survival, CellTiter-Glo luminescent readout, NPC compound collection, primary HTS (AID 1117346;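 active means compounds that lower survival of DLD-1 colon cancer cells in the luminescence readout, no cutoff given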). The settings on record: DLD-1 viability, CellTiter-Glo luminescence; at 20 µM (top of the series).

Several values for one entry are separate records, joined by “and”; a condition that tells them apart may be missing. Equal values may be shown once. Activity calls are given as the source filed them. Unless noted, how the calls were made is not given here.

These results are taken from PubChem BioAssay.

The viability is a read-out of living cells in per cent, often relative to untreated cells. One may read the inhibition as the drop in the measured response relative to a control, in per cent.

On to `CN1[C@@H]2CC[C@H]1CC(OC(=O)c1c[nH]c3ccccc13)C2` (some centres undefined), for which the parasite load remaining in assay [1] is 118% (inactive) and 21.9% (inactive). For the same molecule, the viability in assay [1] was 102% and 67.5%. Also, the results for the fluorescence ratio in assay [2] and in assay [5] were 1.02 (inactive) and 0.9 (inactive), respectively. For the same molecule, the inhibition in assay [3] was -3.56% (inactive); in [4] it was -3.95% (inactive). Besides, the z-score in [6] is -0.714 (inactive). Also, the nuclear beta-catenin stimulation in [7] (at 10 µM) was 1.1% (inactive); in assay [7] (stimulation, at 2 µM) it was 1.6%. Besides, the insulin secretion stimulation in assay [8] was 13.7% (inactive). Further, the viability decrease in assay [9] is 24.6% (inactive). Moreover, in assay [10], the tube area decrease is 16.9% (inactive). Further, the GLP1 secretion stimulation in [11] is -0.1% (inactive). In [12], the inhibition of viability is 57.8% (active). Besides, the figures for the viability decrease (inhibition) in assay [13] and in assay [14] were 51.8% (active) and 43.6% (inactive), respectively.
With `NCC1CCC(C(=O)Oc2ccc(CCC(=O)O)cc2)CC1` (centres undefined), in [1], the parasite load remaining was 104% (inactive). Also, in assay [1], the viability came to 78.2%. Also, the figures for the fluorescence ratio in assay [2] and in assay [5] were 1.02 (inactive) and 0.94 (inactive), respectively. The inhibition in [3] was -1.98% (inactive); in [4], -3.18% (inactive). The z-score in assay [6] was -0.934 (inactive). The nuclear beta-catenin stimulation in assay [7] (at 10 µM) is 0.5% (inactive); in assay [7] (stimulation, at 2 µM), 1%. For the same molecule, in [8], the insulin secretion stimulation was -2.1% (active). Moreover, the viability decrease in assay [9] was 1.9% (inactive). Moreover, the tube area decrease in [10] was 4.4% (inactive). Moreover, the GLP1 secretion stimulation in assay [11] is 1.4% (inactive). In [12], the inhibition of viability is -7.95% (inactive). The viability decrease (inhibition) in [13] is 17.7% (inactive); in assay [14] it was 3.17% (inactive).
As for `COC(=O)C1=C(C)NC(C)=C(C(=O)OC(C)C)C1c1cccc2nonc12` (centres undefined), in assay [1], the parasite load remaining is 105% (inactive) and 85.6% (inactive). For the same molecule, the viability in assay [1] was 74.3% and 66.7%. Also, the values for the fluorescence ratio in assay [2] and in assay [5] were 1.01 (inactive) and 0.98 (inactive), respectively. The inhibition in [3] is 6.73% (inactive); in assay [4], 4.52% (inactive). Further, the z-score in assay [6] is -2.69 (inactive). For the same molecule, the nuclear beta-catenin stimulation is 28.6% (inactive) in assay [7] (at 10 µM) and 0.3% in [7] (stimulation, at 2 µM). In [8], the insulin secretion stimulation is -0.7% (inactive). In addition, the viability decrease in assay [9] is -4.5% (inactive). Also, the tube area decrease in assay [10] was 13.7% (inactive). Further, the GLP1 secretion stimulation in assay [11] was -2.4% (inactive). Moreover, the inhibition of viability in assay [12] was 48.4% (inactive). In addition, the values for the viability decrease (inhibition) in [13] and in [14] were 20.8% (inactive) and 11.2% (inactive), respectively.
In the case of `CN(C)CCCSc1ccccc1NC(=O)/C=C/c1ccccc1`, the parasite load remaining in [1] is 53.7% (inactive) and 10.2% (inactive). Also, the viability in [1] is 56.6% and 65.5%. In addition, the fluorescence ratio in [2] was 0.99 (inactive); in assay [5], 0.97 (inactive). Besides, the values for the inhibition in assay [3] and in [4] were 0.4% (inactive) and -2.41% (inactive), respectively. In addition, the z-score in assay [6] is -0.209 (inactive). Moreover, the nuclear beta-catenin stimulation in assay [7] (at 10 µM) is 1.7% (inactive); in assay [7] (stimulation, at 2 µM), 1.1%. The insulin secretion stimulation in assay [8] was 9.9% (inactive). Besides, the viability decrease in assay [9] is -78.5% (inactive). Besides, the tube area decrease in assay [10] is 23.1% (inactive). In addition, the GLP1 secretion stimulation in [11] is 3.9% (inactive). Further, the inhibition of viability in [12] is 25.5% (inactive). The viability decrease (inhibition) in assay [13] was 5.3% (inactive); in assay [14], -18% (inactive).
As for `COc1cc(C(=O)NS(=O)(=O)c2ccccc2C)ccc1Cc1cn(C)c2ccc(NC(=O)OC3CCCC3)cc12`, in assay [1], the parasite load remaining was 103% (inactive) and 39.6% (inactive). In assay [1], the viability was 73.8% and 104%. Besides, the fluorescence ratio in assay [2] was 0.99 (inactive); in [5], 1.03 (inactive). Also, the inhibition is 16.2% (active) in assay [3] and 25.3% (inactive) in assay [4]. Further, the z-score in assay [6] is -5.32 (active). Also, the nuclear beta-catenin stimulation in assay [7] (at 10 µM) was 0.1% (inactive); in assay [7] (stimulation, at 2 µM), 0.4%. In [8], the insulin secretion stimulation is 3.85% (inactive). The viability decrease in assay [9] is 106% (active). The tube area decrease in [10] is 44.5% (active). Besides, the GLP1 secretion stimulation in assay [11] was 19.5% (inactive). Also, the inhibition of viability in assay [12] is 106% (active). Also, the results for the viability decrease (inhibition) in assay [13] and in assay [14] were 120% (active) and 98.2% (active), respectively.
With `O=C1c2cccc3c2[C@H](CCC3)CN1[C@@H]1CN2CCC1CC2`, the parasite load remaining in assay [1] is 80.1% (inactive). For the same molecule, the viability in assay [1] turned out to be 69.6%. In addition, the fluorescence ratio in [2] was 0.94 (inactive); in assay [5], 0.96 (inactive). The inhibition in assay [3] is -1.09% (inactive); in assay [4], 9.84% (inactive). The z-score in assay [6] was -0.136 (inactive). The nuclear beta-catenin stimulation was 0.4% (inactive) in assay [7] (at 10 µM) and 1.5% in assay [7] (stimulation, at 2 µM). Moreover, in assay [8], the insulin secretion stimulation is 2.7% (inactive). Further, the viability decrease in [9] was 19.7% (inactive). In [10], the tube area decrease was -6.9% (inactive). Also, the GLP1 secretion stimulation in [11] is -4.5% (inactive). In addition, the inhibition of viability in [12] is 42% (inactive). Moreover, the values for the viability decrease (inhibition) in [13] and in assay [14] were 31% (inactive) and 29.6% (inactive), respectively.
`CC(=O)Oc1ccccc1C(=O)Nc1ncc([N+](=O)[O-])s1`: the parasite load remaining in assay [1] is 0.07% (inactive). For the same molecule, in assay [1], the viability was determined as 55.1%. Further, the fluorescence ratio in assay [2] and in assay [5] was 1 (inactive) throughout. The figures for the inhibition in assay [3] and in assay [4] were 2.77% (inactive) and 4.52% (inactive), respectively. Besides, the z-score in [6] was -0.0903 (inactive). Moreover, the nuclear beta-catenin stimulation was 13.9% (inactive) in assay [7] (at 10 µM) and 2% in assay [7] (stimulation, at 2 µM). Besides, the insulin secretion stimulation in [8] is -1.8% (inactive). The viability decrease in assay [9] was 106% (active). In addition, the tube area decrease in [10] was 110% (active). Also, the GLP1 secretion stimulation in [11] was 2.9% (inactive). The inhibition of viability in assay [12] was 107% (active). For the same molecule, the viability decrease (inhibition) in assay [13] is 120% (active); in [14], 95.2% (active).
`O=C1CC2(CCCC2)CC(=O)N1CCNCC1COc2ccccc2O1` (centres undefined): the parasite load remaining in [1] was 46.8% (inactive). The viability in [1] was 69.1%. Also, the fluorescence ratio in assay [2] and in assay [5] was 0.98 (inactive) in each case. Further, the figures for the inhibition in assay [3] and in assay [4] were -8.95% (inactive) and -4.33% (inactive), respectively. Moreover, in [6], the z-score was 0.317 (inactive). Moreover, the nuclear beta-catenin stimulation in assay [7] (at 10 µM) is 0.9% (inactive); in assay [7] (stimulation, at 2 µM) it was 0.6%. Moreover, the insulin secretion stimulation in assay [8] was 5% (inactive). Further, the viability decrease in assay [9] is -32% (inactive). For the same molecule, the tube area decrease in assay [10] is -4.9% (inactive). Also, the GLP1 secretion stimulation in assay [11] was -2.3% (inactive). For the same molecule, the inhibition of viability in assay [12] is 25.7% (inactive). Further, the viability decrease (inhibition) in assay [13] is 14.5% (inactive); in [14], -5.7% (inactive).
In the case of `Cc1nc2n(c(=O)c1CCN1CCC(c3noc4cc(F)ccc34)CC1)CCCC2`, the parasite load remaining in [1] was 83.8% (inactive) and 28.6% (inactive) and 49.1% (inactive). The viability in assay [1] is 76.9% and 60.3% and 97.5%. In addition, the fluorescence ratio in assay [2] was 1.05 (inactive); in [5] it was 1.02 (inactive). For the same molecule, the values for the inhibition in [3] and in assay [4] were 3.56% (inactive) and 2.21% (inactive), respectively. For the same molecule, the z-score in [6] was -1.5 (inactive). The nuclear beta-catenin stimulation is 4.2% (inactive) in assay [7] (at 10 µM) and 4.4% in [7] (stimulation, at 2 µM). Besides, the insulin secretion stimulation in assay [8] was 2.5% (inactive). Besides, the viability decrease in [9] is 5.9% (inactive). In assay [10], the tube area decrease was 24.9% (inactive). Moreover, the GLP1 secretion stimulation in assay [11] is 2.3% (inactive). In assay [12], the inhibition of viability was 24.2% (inactive). For the same molecule, the results for the viability decrease (inhibition) in [13] and in [14] were 41.5% (inactive) and 10.7% (inactive), respectively.
